Results filed as inconclusive are left out. Activity calls are given as the source filed them. The call rests on the fitted dose curve; in most records, active means well fitted inhibition curve with a large enough effect; inconclusive means small, poorly fitted or top-dose-only effect, or effect the other way; inactive means flat fitted curve, though single readings scatter.
biological target: Ubiquitin carboxyl-terminal hydrolase 2 (Homo sapiens) (UniProt O75604); test: Ub-rhodamine 110 based assay for inhibitors Ubiquitin-specific Protease USP2a; conditions: USP2a Ub-rhodamine110 cleavage, fluorescence; series mostly up to 38.3 µM; activity change, negative = inhibition: at the top concentration; further: nearly all actives have a fitted effect of over 50% in size
Sequence (O75604 whole entry, looked up): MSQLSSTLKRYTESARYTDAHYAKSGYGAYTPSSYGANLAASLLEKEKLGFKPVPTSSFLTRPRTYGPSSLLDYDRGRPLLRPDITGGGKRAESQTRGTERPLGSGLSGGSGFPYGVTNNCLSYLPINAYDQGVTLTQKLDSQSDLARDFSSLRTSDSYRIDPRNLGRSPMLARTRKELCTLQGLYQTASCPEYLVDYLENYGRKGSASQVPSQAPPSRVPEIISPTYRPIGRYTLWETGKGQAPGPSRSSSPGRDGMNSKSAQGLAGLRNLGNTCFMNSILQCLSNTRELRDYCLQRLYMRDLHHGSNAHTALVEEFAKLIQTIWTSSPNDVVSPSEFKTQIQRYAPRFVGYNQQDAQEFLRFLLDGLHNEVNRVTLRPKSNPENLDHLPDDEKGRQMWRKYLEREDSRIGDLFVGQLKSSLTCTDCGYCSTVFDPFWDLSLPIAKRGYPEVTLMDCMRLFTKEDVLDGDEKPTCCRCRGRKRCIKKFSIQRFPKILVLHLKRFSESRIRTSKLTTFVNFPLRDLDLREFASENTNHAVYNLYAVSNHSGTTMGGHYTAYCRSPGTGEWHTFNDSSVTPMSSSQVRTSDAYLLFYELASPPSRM
Outline: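 Kinetic fluorescence (485/531 nm) read each minute over 7 min after adding Ub-Rhod110 (150 nM final) to USP2a (5 nM final). The enzyme had 30 min RT exposure to compounds beforehand in Tris pH 8.0 buffer with CaCl2, CHAPS and beta-ME.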
On the % scale 0 is the no-effect control and ±100 the full control effect; potency means the concentration at half of the fitted maximal effect.

Row | Structure (SMILES) | activity change, negative = inhibition | Potency
1 | O=C(Nc1cccc(C(F)(F)F)c1)/C(=C\c1ccco1)NC(=O)c1cccs1 | -4.02% (inactive) | 
2 | COc1ccc(-n2c(=S)[nH]c3cc(C(=O)Nc4cc(OC)c(OC)c(OC)c4)ccc3c2=O)c(OC)c1 | -15.9% (inactive) | 
3 | O=C(O)C(Cc1ccccc1)N1C(=O)/C(=C/C=C/c2ccco2)SC1=S (centres undefined) |  | 11.2 µM (active)
4 | Cc1ccccc1NC(=O)CSc1nnc(-c2ccco2)c(-c2ccco2)n1 |  | 10 µM (active)
5 | COc1ccc(-c2noc(CSc3nnc(Cc4ccccc4)n3-c3ccc(Cl)cc3)n2)cc1 | -20.3% (inactive) | 
6 | O=C1c2ccccc2C(=O)N1CCCCn1c(=O)oc2ccccc21 | -7.54% (inactive) | 
7 | Cc1ccccc1C(=O)Nc1ccc2nc3n(c(=O)c2c1)CCC3 | -6.38% (inactive) | 
8 | Cn1nnnc1Sc1ncnc2scc(-c3ccc4c(c3)OCO4)c12 | -18.2% (inactive) | 
9 | CCCCCc1ccc(OCCOCCn2c[n+](C)c3ccccc32)c(CCCCC)c1 | -4.31% (inactive) | 
10 | CC1(C)CC(=O)C=C(NCc2cccs2)C1 | 14.1% (inactive) | 
11 | N#Cc1cccc(C(=O)N(CCc2ccccc2)Cc2cccs2)c1 | -2.85% (inactive) | 
12 | COc1cccc(/C=N/n2c(SC)nnc2-c2ccccc2)c1O | -15.9% (inactive) | 
13 | C=CC[C@@H](CC(=O)N(CCO)Cc1ccccc1)C(=O)NCCOC(=O)[C@H](CC=C)CC(=O)OC(C)(C)C | 2.02% (inactive) | 
14 | COC(=O)[C@@]12CCCCN1[C@H](c1ccc(-c3ccc(Cl)c(Cl)c3)cc1)[C@H]1C(=O)N(C)C(=O)[C@H]12 | 1.84% (inactive) | 
15 | COC(=O)C1Sc2[nH]c(=O)sc2C(c2ccc(Cl)cc2)C1C(=O)OC (centres undefined) | -5.69% (inactive) | 
16 | N=C1/C(=C\c2ccc(-c3cccc(Cl)c3)o2)C(=O)N=C2SC=C(c3ccccc3)N12 |  | 11.2 µM (active)
17 | CCOC(=O)CN1C(=O)S/C(=C/c2ccc(O)c([N+](=O)[O-])c2)C1=O | -15% (inactive) | 
18 | Cc1ccc(NC(=O)COC(=O)c2ccc(NC(=O)CC#N)cc2)cc1S(=O)(=O)N1CCOCC1 |  | 10 µM (active)
19 | Cc1ccc(C(=O)NCc2ccc3c(c2)OCO3)cc1N1CCCC1=O | -7.01% (inactive) | 
20 | CCCCCCCCCCOC(=O)Cn1c(COc2cccc(C)c2)[n+](C)c2ccccc21 | -8.36% (inactive) | 

Row | Structure (SMILES) | activity change, negative = inhibition | Potency
21 | CC(C)(C)CC(C)(C)c1ccc(OCCOCC[N+](C)(C)Cc2ccccc2)cc1 | 2.74% (inactive) | 
22 | Cc1cccc(NC(=S)NCc2ccc3c(c2)cc(C)n3C)c1C | -9.94% (inactive) | 
23 | CC(C)(C)C1CCc2nc(NC(=O)Cc3cn4ccsc4n3)sc2C1 (centres undefined) | -15.6% (inactive) | 
24 | CCOC(=O)N1CCN(CC(=O)n2c(C)c(C)c3ccccc32)CC1 | -10.6% (inactive) | 
25 | C[C@H](CO)N1C[C@H](C)[C@@H](CN(C)S(=O)(=O)c2cn(C)cn2)Oc2ccc(NC(=O)Cn3cnnn3)cc2C1=O | -2.38% (inactive) | 
26 | CCC/C(O)=C1\C(=O)CC(C)(C)CC1=Nc1ccc(OC)cc1OC | -10.9% (inactive) | 
27 | C=CCn1c(N)c(C(=O)NCc2cccnc2)sc1=S | 4.72% (inactive) | 
28 | COc1ccc(-c2nnn(CC(=O)N3CCOCC3)n2)cc1 | -7.05% (inactive) | 
29 | COc1ccc(CCN2CC(C#N)=C3c4cc(OC)c(OC)cc4CCN3C2)cc1OC | -14.6% (inactive) | 
30 | Cc1cc(C(=O)NCc2ccco2)on1 | -27.9% (inactive) | 
31 | CCCSCCCNC(=O)CC1Oc2ccccc2NC1=O (centres undefined) | -16.1% (inactive) | 
32 | COc1ccc(C2CC(=O)N3CN(c4ccccc4F)CSC3=C2C#N)cc1OC (centres undefined) | -18.7% (inactive) | 
33 | CCCn1nnc(NC(=O)c2cccc(OCC(C)C)c2)n1 | -0.324% (inactive) | 
34 | CCN(CC)S(=O)(=O)c1ccc(-c2nnc(SCC(=O)Nc3ccc4c(c3)OCO4)o2)cc1 |  | 10 µM (active)
35 | CCOc1ccccc1C(=O)Nc1nnc(C(C)C)s1 | -14.6% (inactive) | 
36 | CC(=O)c1cccc(NC(=O)C(C)OC(=O)c2cc(=O)[nH]c3ccccc23)c1 (centres undefined) | -17% (inactive) | 
37 | COC(=O)c1[nH]c2ccc(C)cc2c1NC(=O)CN1CCCc2ccccc21 | -15.7% (inactive) | 
38 | CCOc1ccc(NC(=O)c2ccc(NC(=O)COC(=O)c3ccc(NC(=O)CC#N)cc3)cc2)cc1 |  | 3.98 µM (active)
39 | COc1cccc(N2CCN(C(=O)CN(C)S(=O)(=O)c3ccc4c(c3)CCC(=O)N4)CC2)c1 | -5.91% (inactive) | 

— PubChem BioAssay AID493170 (National Center for Advancing Translational Sciences (NCATS), 2011)
